Data: PubChem BioAssay AID1159580 (chemical genetic matrix, 2015)
Out of some 5,500 compounds screened, about 2,000 (36%) were called active. Another 18% or so got no clear call; they are omitted. Rule as the data show it: active = normalized growth mostly below about 0.91 (no sharp cut-off); inconclusive = no clear call, values can overlap the other calls; inactive = mostly above about 0.92. This is one part of the list.

Assay: chemical genetic growth profiling, strain panel (AID 1159580);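 also: tested at 20 µM; growth read once vehicle control cultures reached saturation at 30 °C; 1 = growth at the plate median or of vehicle wells; lower values mean less growth of the strain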
Details: S. cerevisiae deletion strains, growth OD

Measured: normalized growth

O=Nc1c(-c2c(O)[nH]c3ccccc23)[nH]c2ccccc12
active: locus YAL040C, strain CLN3, stronger effect = lower value 0.529 | locus YER002W, strain NOP16, stronger effect = lower value 0.587 | locus YNL175C, strain NOP13, stronger effect = lower value 0.676 | locus YNL197C, strain WHI3, stronger effect = lower value 0.869 | locus YOR083W, strain WHI5 (second series), stronger effect = lower value 0.46
inactive: locus YCL061C, strain MRC1 (second series), stronger effect = lower value 0.997 | locus YDR363W, strain ESC2, stronger effect = lower value 0.976 | locus YGR078C, strain PAC10, stronger effect = lower value 0.985 | locus YJR075W, strain HOC1, stronger effect = lower value 1.01 | locus YNL153C, strain GIM3, stronger effect = lower value 1 | locus YNL224C, strain SQS1, stronger effect = lower value 0.951
